Compounds with a hit are over-represented: about 4% of the library has one in this group of screens.
rat GALR2 agon: GALR2 (rat) receptor agonism | cell-based GALR2 agonist screen | 0.5% of 16,000 active | activation, % at 10 µM | AID 833 | O08726; in the data active = activation above about 15%
Target sequence (O08726 whole entry, looked up): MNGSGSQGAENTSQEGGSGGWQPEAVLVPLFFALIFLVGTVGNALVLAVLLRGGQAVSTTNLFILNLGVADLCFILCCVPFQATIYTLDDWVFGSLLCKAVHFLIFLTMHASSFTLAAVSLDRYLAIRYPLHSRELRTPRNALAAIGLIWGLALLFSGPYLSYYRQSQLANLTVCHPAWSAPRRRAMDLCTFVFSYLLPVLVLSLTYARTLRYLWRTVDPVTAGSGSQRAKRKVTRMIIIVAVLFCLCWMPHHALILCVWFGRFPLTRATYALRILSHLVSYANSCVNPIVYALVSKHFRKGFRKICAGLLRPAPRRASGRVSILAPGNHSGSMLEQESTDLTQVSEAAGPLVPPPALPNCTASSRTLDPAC
S1P1 ag: S1P1 (human) receptor agonism; activation, % at 4.5 µM; P21453; 1.5% of 16,000 active; AID 1044; S1P1 agonist cell-based reporter assay; in the data active = activation above about 80%
luminol inh ctr: quenches luminol chemiluminescence in Nox1 counter-screen. inhibition, % at 6.7 µM. HRP/luminol/H2O2 chemiluminescence counterscreen. 0.4% of 16,000 active; note: reference of the scale not given here
Nox1 inhibitor: human Nox1 inhibition | Q9Y5S8 | HT29 cells, luminol chemiluminescence ROS | inhibition, % at 6.7 µM | 0.81% of 16,000 active | AID 1792
PME-1 Maybridge: inhibitors of human PME-1 in Maybridge library. Q9Y570. recombinant PME-1, FP-Rh probe fluorescence polarization. inhibition, % at 9 µM. 0.5% of 16,000 active. AID 2291; in the data active = inhibition above about 30%
NOTCH ag: activates NOTCH signaling in reporter cells; NOTCH signaling luciferase reporter cells, luminescence; activation, % at 2.5 µM; 0.4% of 15,000 active; AID 434982; in the data active = activation above about 2.2%
Of the large screens only hits and unclear results are named; the others gave an inactive call. Cut-off read from the data, not from the text of the source, unless noted: active = inhibition above about 75%; inactive = the rest.

COc1ccc(NC(=S)Nc2c(C)cccc2C)cc1OC	none
N#C/C(=C\Nc1cc(C(F)(F)F)cc(C(F)(F)F)c1)S(=O)(=O)c1ccc(Cl)cc1	S1P1 ag 87 (no result: NOTCH ag)
Cc1ccc(S(=O)(=O)NC(=O)Nc2c(C)n(C)n(-c3ccccc3)c2=O)cc1	Nox1 inhibitor 92.4
C=CCNC(=S)NNC(=O)CSc1ccccc1[N+](=O)[O-]	none
Cc1ccc(COc2ncnc3cc(Cl)ccc23)cc1	rat GALR2 agon 46
O=S(=O)(Nc1ccc(C(F)(F)F)cc1Cl)c1cc(Br)c(Cl)s1	S1P1 ag 113
O=C(c1ccc(Cl)cc1)n1ccc(-c2cccc([N+](=O)[O-])c2)n1	rat GALR2 agon 26.2
CCC/C(O)=C(\C=N\c1ccc(C(=O)OC)o1)C(=O)OCC	S1P1 ag 83
CN(C)/C=C/C(=O)c1nccs1	none
COc1ccc(/C=C2\CC/C(=C\c3ccc(OC)c(OC)c3)C2=O)cc1OC	none
Cc1csc2ncnc(NNS(=O)(=O)c3cc(C(F)(F)F)cc(C(F)(F)F)c3)c12	Nox1 inhibitor 102
Cn1nc(C(C)(C)C)cc1C(=O)NCc1ccc2c(c1)OCO2	S1P1 ag 84
Cc1cc(NNC(=O)c2ccccc2Cl)nc2c1c(C)nn2C	Nox1 inhibitor 78
C/C(=C/c1ccc([N+](=O)[O-])o1)C(=O)O	none
CC(=O)/C(C=Nc1ccc(F)cc1)=C(\C)O	none
O=C(Oc1cccc2c1C(=O)C=CC2=O)c1ccccc1	S1P1 ag 102.0, PME-1 Maybridge 34.5
CC(NCc1ccccc1O)C(=O)O (configuration not stated)	none
N#Cc1c(NCc2cccs2)ccc([N+](=O)[O-])c1NCc1cccs1	none
CCCC1/C(=N\O)CC(c2ccco2)NC1c1ccco1 (configuration not stated)	none
O=[N+]([O-])c1ccccc1SCc1csc2ccccc12	S1P1 ag 98.0
COC(=O)c1cc(OC)c(OC)cc1NC(=O)c1nccnc1C(=O)O	none
Cc1cc(C(=O)Nc2ccc(N3CCOCC3)cc2)nn1C	none
OC(CN1CCN(Cc2c(F)cccc2Cl)CC1)Cn1ccc2ccccc21 (configuration not stated)	NOTCH ag 2.7
COC(=O)C1=C(C)N=C2SC=C(OC(C)=O)N2C1c1ccc(OC)cc1 (configuration not stated)	none
O=C(CSc1ccccc1[N+](=O)[O-])NNC(=O)c1ccccc1I	none
COc1ccc(CCNC(C#N)c2ccco2)cc1OC (configuration not stated)	S1P1 ag 105
Cc1c(-c2nc(-c3ccc(C(C)(C)C)cc3)no2)n(C)oc1=O	S1P1 ag 95
COc1cccc(Cc2n[nH]c(=S)n2-c2ccc(Cl)cc2)c1	luminol inh ctr 99.0
N#C/C(=C\N1CCc2ccccc2C1)C(=O)c1cccs1	none
CC(C)CC1NC(=O)N(Cc2ccc([N+](=O)[O-])cc2)C1=O (configuration not stated)	none
Cc1c(C(=O)Oc2cccc(C(F)(F)F)c2)n(C)oc1=O	rat GALR2 agon 56.3
O=C(Oc1cccc2c1CCC2=O)c1ccccc1	none (no result: NOTCH ag)
COc1ccc(NS(=O)(=O)c2ccc(C)cc2)c([N+](=O)[O-])c1	none
C=CCn1c(CSc2ccccc2[N+](=O)[O-])n[nH]c1=S	luminol inh ctr 80.1
ON=C1C/C=C\CC(=NO)C/C=C\C1	none
O=c1cc(Sc2ccc(Cl)cc2)c2ccccc2o1	none
COc1ccc(S(=O)(=O)Nc2cc(C)c(C)cc2[N+](=O)[O-])c(OC)c1	PME-1 Maybridge 32.6
CC(=O)/C(=C\N(C)C)Sc1ccccn1	none
O=[N+]([O-])c1ccc(N/N=C/c2ccc(-c3cccs3)s2)nc1	none
O=C(COc1ccccc1)Nc1ccc(C(=O)O)cc1	none
COc1ccc(-c2nc(N(C)c3ccccc3)[nH]c(=O)c2C#N)cc1	NOTCH ag 3.5
CCOC(=O)NNC(=S)Nc1ccccc1N1CCOCC1	luminol inh ctr 98
Cn1nc(-c2ccccc2)c(O)c(N=Nc2ccccc2)c1=O	Nox1 inhibitor 97
CS(=O)(=O)/C(C#N)=C/c1cccn1S(=O)(=O)c1ccccc1	PME-1 Maybridge 31
Nc1nc2[nH]c(=S)[nH]c2c(=O)[nH]1	Nox1 inhibitor 93
COC(=O)c1cc(=O)c2c(C(C)=O)c(OCc3ccccc3)ccc2[nH]1	none
Cc1ccc(S(=O)(=O)Nc2ccc(-n3ccc(C(F)(F)F)n3)cc2)cc1	none
C=CCn1c(-c2ccccc2)n[nH]c1=S	luminol inh ctr 97.4
O=C(NC1CCN(Cc2ccccc2)CC1)C1CC(=O)N(Cc2ccco2)C1 (configuration not stated)	none
COc1ccc(N=Nc2cc(C)c(O)c(CN3CCCCC3)c2)cc1	S1P1 ag 101
N#Cc1nc(=O)n(-c2ccc(OC(F)(F)F)cc2)c(N)c1N=Cc1ccc(C(F)(F)F)cc1	S1P1 ag 105.7
O=c1c2cccc3cccc(sc4cccc5cccc1c54)c32	none
O=C(C1=NNCC1c1ccc2c(c1)OCO2)c1ccc2ccccc2c1 (configuration not stated)	none
Cc1nnsc1-c1nnc(-c2ccccc2C(F)(F)F)o1	none
CC(C)(C)c1cc(C(=O)NCc2ccc(C#N)cc2)n(Cc2ccccc2)n1	none
O=C1NC(=S)S/C1=C\c1cc([N+](=O)[O-])ccc1Sc1ccc(C(F)(F)F)cn1	S1P1 ag 108
Cn1cc(S(=O)(=O)NCc2ccc3c(c2)OCO3)c(C(F)(F)F)n1	none
O=[N+]([O-])c1cc(C(F)(F)F)cc([N+](=O)[O-])c1Sc1ncc2ccccn12	Nox1 inhibitor 102 (no result: NOTCH ag)
CN(C)S(=O)(=O)Oc1ccc(-c2noc(C3CCC3)n2)cc1	none
NS(=O)(=O)c1ccc(N/N=C2\CSCc3ccccc32)c([N+](=O)[O-])c1	none
Cc1[nH]n(C)c(=O)c1N=Nc1ccc(C(C)C)cc1	S1P1 ag 102 (no result: NOTCH ag)
Cc1cc(C(=O)Nc2nc3ccc(Cl)cc3s2)nn1C	S1P1 ag 103
Cc1ccc(-n2cc(-c3cccs3)nc2SCc2n[nH]c(=S)n2Cc2ccccc2)cc1	none
CC(=O)/C(=C\N(C)C)SCc1ccccc1C	S1P1 ag 97 (no result: NOTCH ag)
N/C(CCS(=O)(=O)c1ccc(Cl)cc1)=N\O	none
CC(=O)Nc1ccc(NC(=O)c2c(Cl)cccc2Cl)c(C)c1	rat GALR2 agon 41.2
COc1ccc(OC)c(Sc2cc(-n3cccc3)c(Cl)cc2[N+](=O)[O-])c1	none
O=S(=O)(c1cc(Br)c(Cl)s1)N1CCC(Cc2ccccc2)CC1	none
COc1ccc(/C(C)=N/O)cc1CN1CCCC1	none
COC(=O)c1sc2ccccc2c1OC(=O)c1cccs1	none
CN1CCN(c2ccc(NC(=O)Nc3ccc(C(F)(F)F)cc3)cc2)CC1	PME-1 Maybridge 36.1
Cc1cc(NC(=O)CSc2n[nH]c(=O)n2-c2ccc3c(c2)OCCO3)n(-c2ccccc2)n1	NOTCH ag 2.2
CCCc1cnc(Oc2ncnc3cc(Cl)ccc23)nc1	none
CSc1nnc(-c2sc3nc(C)cc(C)c3c2N)n1Cc1ccccc1	rat GALR2 agon 29
CSc1nc(/C=N/c2nc(C)cc(C)n2)c(O)n1Cc1cccc(Cl)c1	S1P1 ag 103
COC(=O)c1sc2ccccc2c1Cl	S1P1 ag 107
COc1cc(C(=O)NC2CC(C)CC(C)(C)C2)cc(OC)c1OC (configuration not stated)	S1P1 ag 109
CCOC(=O)c1sc(Nc2ccccc2)c(-c2nc3ccccc3[nH]2)c1N	PME-1 Maybridge 31
O=S(=O)(Nc1ccc2c(c1)OCCO2)c1csc(-c2cc(C(F)(F)F)on2)c1	S1P1 ag 82

High-throughput results deposited in PubChem by The Scripps Research Institute Molecular Screening Center.
